Measured values taken from PubChem BioAssay AID1345085 (National Center for Advancing Translational Sciences (NCATS), 2018).
Inconclusive results are not listed. Active and inactive are the calls of the source. Calls come from the whole dose curve; as a rule, active = well fitted cell-killing curve with a large enough effect; inconclusive = small, poorly fitted or top-dose-only effect, or effect the other way; inactive = no such curve, though single readings can be large or run the other way. *1 amine or outer side, *2 acyl side, *3 side chain or, on linkers, in order; H or OH if unused. Where a SMILES comes first, the peptide text is derived from it. Bridges are numbered along the chain shown (N, C = ends). Roman numbers before positions name the chains, in order. [ ]: non-standard residue; d: D form. Actinocin(9to1) = Cc1c2oc3c(C)ccc(C(=O)[*:1])c3nc-2c(C(=O)[*:2])c(N)c1=O; NMeV = CN[C@H](C(=O)O)C(C)C; Sar = CNCC(=O)O
% is set by controls: 0 for no effect and ±100 for the full control effect; potency is the fitted concentration of half-maximal effect.
Note: nearly all actives have a fitted effect of over 55% in size.

The compounds below were run on SW626 (assay: Confirmatory qHTS for gynecologic anti-cancer compounds from libraries of approved drugs and bioactive compounds). Conditions: gynecologic cancer cell panel viability, ATPlite luminescence, 48 h; series mostly up to 57.6 µM; activity change, negative = viability loss: at the top concentration.
Procedure, shortened: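 IC50 values derive from an ATPlite ATP-content luminescence assay following 48 h treatment at 37 C. Each compound ran as an 11-concentration, threefold series (57.5 uM to 0.977 nM); HEK 293T served as control line for selectivity index.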
In the case of `CC(C)n1c(/C=C/[C@@H](O)C[C@@H](O)CC(=O)O)c(-c2ccc(F)cc2)c2ccccc21`, the Potency was 1.37 µM (active).
In the case of `COc1cc2c(NC3CCN(C(C)C)CC3)nc(C3CCCCC3)nc2cc1OCCCN1CCCC1`, the Potency was 10.9 µM (active).
`Cc1c2oc3c(C)ccc(C(=O)N[C@@H]4C(=O)N[C@H](C(C)C)C(=O)N5CCC[C@H]5C(=O)N(C)CC(=O)N(C)[C@@H](C(C)C)C(=O)O[C@@H]4C)c3nc-2c(C(=O)N[C@@H]2C(=O)N[C@H](C(C)C)C(=O)N3CCC[C@H]3C(=O)N(C)CC(=O)N(C)[C@@H](C(C)C)C(=O)O[C@@H]2C)c(N)c1=O` (I: T[dV]P[Sar][NMeV] / II: T[dV]P[Sar][NMeV]; ester I:1-I:C, II:1-II:C; linker I:N-II:N via Actinocin(9to1)) was tested, and the Potency was 0.0863 µM (active).
For `O=C(/C=C/c1cccc(S(=O)(=O)Nc2ccccc2)c1)NO`, the Potency was 1.33 µM (active).
For `CC(=O)O[C@H]1C(=O)[C@@]2(C)[C@H]([C@H](OC(=O)c3ccccc3)[C@]3(O)C[C@H](OC(=O)[C@H](O)[C@@H](NC(=O)c4ccccc4)c4ccccc4)C(C)=C1C3(C)C)[C@]1(OC(C)=O)CO[C@@H]1C[C@@H]2O`, the activity change, negative = viability loss was -9.14% [at 10.7 µM] (inactive).
`COc1ccc2c(c1OC)C(=O)O[C@@H]2[C@H]1c2c(cc3c(c2OC)OCO3)CCN1C` was tested, and the “activity change, negative = viability loss” value was -9.02% (inactive).
In the case of `O=C(c1ccc(/C=C/c2n[nH]c3ccccc23)cc1)N1CCNCC1`, the Potency was 15.3 µM (active).
In the case of `C[C@]12CCC(=O)C=C1CC[C@@H]1[C@@H]2[C@@H](O)C[C@@]2(C)[C@H]1CC[C@]2(O)C(=O)CO`, the “activity change, negative = viability loss” value was -4.48% (inactive).
For `CN(NC(=O)CC(=O)NN(C)C(=S)c1ccccc1)C(=S)c1ccccc1`, the Potency was 0.0968 µM (active).
In the case of `FC(F)(F)c1ccc(/C=C/c2nc(COc3ccc(CCCCn4ccnn4)cc3)co2)cc1`, the “activity change, negative = viability loss” value was 5.87% (inactive).
With `CCCc1nn(C)c2c(=O)[nH]c(-c3cc(S(=O)(=O)N4CCN(C)CC4)ccc3OCC)nc12` the “activity change, negative = viability loss” value was 10.3% (inactive).
For `Cc1cc(Nc2nc(N[C@@H](C)c3ccc(F)cc3)c(C#N)cc2F)n[nH]1`, the Potency was 5.44 µM (active).
For `C=CC(=O)Nc1cccc(Oc2nc(Nc3ccc(N4CCN(C)CC4)cc3)ncc2Cl)c1`, the Potency was 24.3 µM (active).
With `C[C@@]1(C(=O)Nc2ccc(F)nc2)CCCN1c1nc(Nc2cc(C3CC3)[nH]n2)c2cccn2n1` the “activity change, negative = viability loss” value was -16% (inactive).
In the case of `CCc1nc(C(N)=O)c(Nc2ccc(N3CCC(N4CCN(C)CC4)CC3)c(OC)c2)nc1NC1CCOCC1`, the Potency was 3.78 µM (active).
`COc1ccc(OC)c(-c2nnc3ccc(-c4ccc(OC)c(O[C@@H]5CCOC5)c4)nn23)c1` was tested, and the Potency was 8.63 µM (active).
For `NC(=O)c1ccc2nc(-c3ccc(Oc4ccc(Cl)cc4)cc3)[nH]c2c1`, the “activity change, negative = viability loss” value was -27.1% (inactive).
With `COc1cc(C(=O)N2CCC(N3CCN(C)CC3)CC2)ccc1Nc1ncc2c(n1)N(C)c1ccccc1C(=O)N2C` the Potency was 7.69 µM (active).
`Nc1nc(Cl)nc2c1ncn2C1OC(CO)C(O)C1F` (configuration not stated) was tested, and the “activity change, negative = viability loss” value was -18.5% (inactive).
For `Cc1cncc2cccc(S(=O)(=O)N3CCCN(C(=O)CN)C[C@@H]3C)c12`, the “activity change, negative = viability loss” value was -17% (inactive).
`Nc1ccccc1NC(=O)c1ccc(CNc2nccc(-c3cccnc3)n2)cc1` was tested, and the Potency was 0.685 µM (active).
For `CC(C)(C)C(=O)OCOP(=O)(COCCn1cnc2c(N)ncnc21)OCOC(=O)C(C)(C)C`, the Potency was 17.2 µM (active).
For `Cc1cnc(CNC(=O)c2c(=O)c3ccc(N4CCCN(C)CC4)nc3n3c2sc2ccccc23)cn1`, the activity change, negative = viability loss was -6.28% [at 10.7 µM] (inactive).
In the case of `CC[C@@]1(O)C(=O)OCc2c1cc1n(c2=O)Cc2cc3c(CN(C)C)c(O)ccc3nc2-1`, the Potency was 0.863 µM (active).
`CN(C)c1ccc(-c2nc3ncc(Cl)c(N4CCN(CC(=O)Nc5nccs5)CC4)c3[nH]2)cc1` was tested, and the “activity change, negative = viability loss” value was -9.1% [at 19.5 µM] (inactive).
With `N#CC1(c2cccc(C(=O)Nc3cc(Oc4ccc5nc(NC(=O)C6CC6)sc5n4)ccc3F)c2Cl)CC1` the Potency was 4.85 µM (active).
With `COc1cc2ncnc(Nc3ccc(F)c(Cl)c3)c2cc1OCCCN1CCOCC1` the “activity change, negative = viability loss” value was -20.8% (inactive).
For `CC(C)c1nn(-c2c(Cl)cccc2Cl)c2nc(Cc3ccc(OCCO)cc3)[nH]c(=O)c12`, the “activity change, negative = viability loss” value was 24.5% (inactive).
`CC[C@H](CC#N)OC(=O)N[C@@H](C)c1cccc(NC(=O)Nc2ccc(-c3cnco3)c(OC)c2)c1` was tested, and the “activity change, negative = viability loss” value was -9.55% (inactive).
For `c1cc(N[C@@H]2CCNC2)nc(-c2cnc3ccc(-c4cn[nH]c4)cn23)c1`, the “activity change, negative = viability loss” value was 20.5% (inactive).
With `CCN1CCN(Cc2ccc(-c3cc4c(NC(C)c5ccccc5)ncnc4[nH]3)cc2)CC1` (configuration not stated) the Potency was 27.3 µM (active).
For `Cc1cc(C2CCCCC2)n(O)c(=O)c1`, the Potency was 8.86 µM (active).
